# Screening data (PubChem BioAssay)
# A selection: hits, their analogues and other compounds. The true share with any hit is near 27%.
# CYP2C9 act – CYP2C9 (human) activation | 96,000 tested, 1.4% active | recombinant CYP2C9, luciferin-H conversion, luminescence; active compounds read high; factor 1 = untreated enzyme, 0 = blocked | P11712 | activation factor at 5 µM | AID 1024;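 active means activation factor of 2 or more for CYP2C9 at a 5 µM dose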;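 further: 0 = sulfaphenazole-blocked wells and 1 = vehicle-only wells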
# CYP2C19 activ – activators of human cytochrome P450 2C19. AID 1025. recombinant CYP2C19, luciferin-H EGE luminescence; active compounds read high; 0 = fully inhibited enzyme, 1 = untreated enzyme. activation factor at 5 µM. 96,000 tested, under 10 active. P33261;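 active means activation factor of at least 2 at 5 µM in the primary screen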;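 further: 0 = wells with 2.5 mM tranylcypromine and 1 = vehicle-only wells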
# CYP2C9 inhib – blocks human cytochrome P450 2C9 | P11712 | CYP2C9 Supersomes, luciferin-H conversion, luminescence | inhibition, % at 5 µM | 96,000 tested, 20% active | AID 777;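 active means blocking of liver enzyme CYP2C9 beyond about 50% at 5 µM, limit read from the data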
# CYP2C19 inh – inhibitors of human CYP2C19. P33261. CYP2C19 Supersomes, luciferin-H EGE luminescence, 30 min. inhibition, % at 5 µM. 96,000 tested, 21% active. AID 778;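 active means CYP2C19 inhibition above a set limit at 5 µM in the primary screen, cut at about 50% in these data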;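 further: plate controls were negative control wells for no effect and 2.5 mM tranylcypromine positive control for full effect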
# Cav32 inh – blocks human Cav3.2 T-type calcium channel. O95180. 100,000 tested, 4% active. Cav3.2-expressing cells, Fluo-4 calcium fluorescence FDSS; active compounds read low. B-score at 10 µM;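 active means single-dose well whose peak fluorescence ratio is a statistical outlier from its plate by either plate-standardised score or position-corrected B-score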
# Active calls of the source: *; x = not tested or not shown.
SMILES,CYP2C9 act,CYP2C19 activ,CYP2C9 inhib,CYP2C19 inh,Cav32 inh
COc1ccc(Cl)cc1NC(=O)N1CCN(C2CCCCC2)CC1,1.9,0.2,-93.3,83.0*,0.212
COC(=O)c1sc(S(=O)(=O)N2CCN(c3ccccc3)CC2)c(C(=O)OC)c1C,0.2,0.1,77.8*,88.6*,-0.718
CC(C)(C)c1nc(CN2CCCCC2)cc(CN2CCCCC2)c1O,1,0.8,3.0,20.3,1.21
Cc1ccccc1Cn1cc(/C=N/n2cnnc2)c2ccccc21,0.3,0.1,74.5*,91.1*,3.26
Cn1c(-c2ccc(CN3CCCCC3)o2)nc2ccccc21,1,1,1.7,4.9,x
O=C(Cn1nnc(-c2ccccc2Cl)n1)NCc1ccc2c(c1)OCO2,0.1,0.9,93.5*,6.2,-3.17
CCc1ccc(NC(=O)N(CCCN2CCOCC2)Cc2cccs2)cc1,0.4,0.6,58.8*,35.5,x
COc1ccc(NC(=O)C2CCN(S(=O)(=O)c3ccc(C)cc3)CC2)cc1OC,1.1,0.9,-11.0,5.9,0.0845
CCOC(=O)C1Cn2c(nc3c(c2=O)C(C)(C)Cc2ccccc2-3)S1 (stereo not given),0.1,0,88.1*,97.2*,-6.41*
CCCn1c(SCc2cc(=O)[nH]c3ccccc23)nc2c1c(=O)n(C)c(=O)n2C,1,1.1,-2.7,-5.0,1.17
CCC(CC)C(=O)Nc1cc(C)cc(C)c1,0.7,0.8,25.4,18.1,0.166
O=C(C1CCC1)N1CCc2cc(S(=O)(=O)NCc3ccco3)ccc21,0.5,0.7,48.1,27.3,-0.725
O=C(Nc1ccc(-c2nc3c(ccc4ccccc43)o2)cc1)c1ccco1,1.5,0.8,-45.2,15.8,-0.0129
O=C(NCc1ccc2c(c1)OCO2)c1cccs1,0.3,0.1,66.9*,92.7*,0.0833
COc1ccc(CC/C(=N\O)C2(O)CCCCC2)cc1,0.3,0.4,69.8*,58.5*,-0.622
CCOc1cc(/C=C2/C(=N)N3C=CSC3=NC2=O)ccc1OCCCOc1ccccc1C,0.3,0.6,73.7*,35.9,-0.00799
Clc1cccc(Cl)c1COc1ccccn1,0.6,0.5,37.3,51.5*,-0.203
CC1(C)C[C@H](O)[C@@]23C[C@@H](OC2=O)[C@]2(C)C(=CCC4[C@@]5(C)CC[C@H](O)C(C)(C)C5CC[C@]42C)[C@@H]3C1 (stereo not given in full),x,x,x,x,-1.11
O=C(C1=C[C@H](C2CCCCC2)C[C@H](OCCCCO)O1)N1CCN(Cc2ccccc2)CC1,x,x,x,x,-0.00151
CC(C)CC(C(=O)Oc1ccc2c3c(c(=O)oc2c1)CCC3)N1C(=O)c2ccccc2C1=O (stereo not given),0.7,0.5,26.3,48.3,x
O=C(NNC(=O)C1CCCO1)c1ccc(Cl)cc1 (stereo not given),0.9,1,7.2,-4.2,2.03
CCOC(=O)Cn1c(=O)oc2cc(S(=O)(=O)Nc3cc(Cl)ccc3OC)ccc21,0.4,0.6,60.7*,36.5,0.169
Cc1cc(NC(=O)CSc2nnc(-c3ccoc3C)o2)no1,0.8,1,15.9,3.8,-0.175
O=C1c2ccccc2C(Nc2ccc(F)c(Cl)c2)N1c1ccccn1 (stereo not given),0.9,0.6,7.7,36.7,-1.95
O=C(C1CCCN1S(=O)(=O)c1ccc(Cl)c(Cl)c1)N1CCOCC1 (stereo not given),1.6,1,-61.9,-0.9,0.69
SMILES,CYP2C9 act,CYP2C19 activ,CYP2C9 inhib,CYP2C19 inh,Cav32 inh
COc1ccc(NC(=O)CCC2COc3ccccc3O2)c(OC)c1 (stereo not given),0.7,0.2,26.5,83.1*,-0.553
C=CCc1ccc(OCC(O)CN2CCC(Cc3ccccc3)CC2)c(OC)c1 (stereo not given),1.1,0.5,-6.8,54.6*,-4.03*
O=C(CCC(=O)N(c1ccc(F)cc1)C(C(=O)NC1CCCC1)c1ccncc1)Nc1cccnc1 (stereo not given),x,x,x,x,0.963
COc1ccc(/C(O)=C/C(=O)C(=O)NNC(=O)C(O)(c2ccccc2)c2ccccc2)cc1,0.9,1,7.0,1.4,-9.67*
CCc1nnc(NC(=O)CSc2ncc(-c3ccccc3)n2CC)s1,0.3,0.2,71.8*,75.7*,-1.03
CCn1cnc2sc(C)c(C)c2c1=O,0.9,0.9,12.2,12.2,0.783
COCCCNC(=O)c1ccc(C(=O)NCCCOC)cc1,1,1,-0.4,-2.2,0.678
CCCCC(C)(O)C/C=C/[C@H]1[C@H](O)CC(=O)[C@@H]1CCCCCCC(=O)OC (stereo not given in full),x,x,x,x,0.819
COc1ccc(S(=O)(=O)NC2CCCC2)c(Cl)c1Cl,0.5,0,54.3*,97.8*,-0.539
O=C(CSc1nc(C2CC2)nc2ccccc12)NCc1ccc2c(c1)OCO2,0.1,0.5,88.2*,46.8,x
CCCc1cc(C(=O)NCc2cccnc2)no1,0.9,0.4,14.6,59.3*,1.36
CCSc1nnc(NC(=O)CSc2nc3c(cc2C#N)CCCC3)s1,0.5,0.8,51.2*,18.2,-0.534
CC1(C)CC[C@]2(CO)[C@@H](O)C[C@]3(C)C(=CCC4[C@@]5(C)CC[C@H](O)C(C)(C)C5CC[C@]43C)[C@@H]2C1 (stereo not given in full),x,x,x,x,1.74
Cc1ccc2c(CC(=O)N3CCN(S(=O)(=O)c4cccs4)CC3)coc2c1,0.2,0.1,79.6*,92.4*,0.074
N#Cc1c(C(F)(F)F)cc(-c2ccccc2Cl)[nH]c1=O,0.1,1.1,86.2*,-7.8,-2.62*
COc1ccc(N(C(=O)c2ccco2)S(=O)(=O)c2ccccc2)cc1,0.1,0.1,91.8*,87.0*,0.148
O=C(Cc1ccccc1)Nc1c2c(nn1-c1cccc(Cl)c1)CS(=O)(=O)C2,0.8,0.4,24.2,55.1*,-0.972
COCCNc1nnc(SCC(=O)c2ccc3c(c2)OCO3)s1,0.7,0.5,26.5,53.4*,0.109
O=C(Nc1ccc(Cl)cc1)c1cccnc1N1CCCCC1,0.2,0.2,78.4*,79.4*,-2.95
CCOC(=O)/C(C#N)=C/c1cc(C)n(-c2ccccc2)c1C,0.5,0.5,53.8*,52.4*,-2.11
O=C(CN1CCN(c2ncccn2)CC1)Nc1ccccc1-n1cccc1,0.2,0.1,78.9*,94.9*,-0.331
Nc1cccc(C(=O)Nc2ccc(N)cc2Cl)c1,1.6,1.1,-56.8,-7.6,-0.335
O=C(CCNS(=O)(=O)c1ccc2c(c1)CCC(=O)N2)NCc1ccc2c(c1)OCO2,0.6,1,41.3,0.3,0.632
COc1cc(C=O)c(Br)cc1OCc1ccc(C)cc1,0.9,0.6,14.7,40.1,-1.05
CC1(C)Cc2c(c(N3CCOCC3)nc3sc(C#N)c(N)c23)CS1,1,1.1,-2.1,-12.7,1.09
CC(=O)Nc1ccc(C(=O)CSc2nc3ccccc3n2CC(=O)N2CCCC2)cc1,0.6,0.8,42.3,24.0,0.317
CC(C)C[C@@H](CSc1ccc(Br)cc1)N1CCN(CC(C)C)CCC1=O,x,x,x,x,-1.29
CCCN1C2=NCCN2c2cc(C)c(C)cc21,1,1.1,2.7,-5.7,-0.00982
O=C(CCNS(=O)(=O)c1cccs1)N1CCCCCC1,1.1,0.8,-5.5,19.2,x
COc1ccccc1N1C(=O)C2C3C=CC(C3)C2C1=O (stereo not given),0.9,0.7,9.3,27.2,0.425
